From PubChem BioAssay (EPA / NIEHS) come the findings set out here.

Inconclusive results are not listed. Calls of active or inactive are those of the source. The calls were made as follows: active = hit-call score of the fitted dose curve at least 0.9, where 1 is the maximum; inconclusive = response in the unintended direction; inactive = score below 0.9.

The test in a line: Tanguay_ZF_120hpf_SOMI_legacy: (Legacy) Oregon State University Tanguay Lab 120 Hour Post-fertilization zebrafish Assay for Somite Malformation (AID 2283647). The protocol: Tanguay_ZF_120hpf_legacy is a whole embryo, multiplexed endpoint assay using zebrafish larvae exposed for 120 hours post fertilization on a 96-well plate.Tanguay_ZF_120hpf_SOMI_legacy is one of one assay component(s) measured or calculated from the Tanguay_ZF_120hpf_legacy assay. It is designed to make measurements of zebrafish development as detected with brightfield microscopy of developing zebrafish embryos.Data from the assay component Tanguay_ZF_120hpf_SOMI_legacy was analyzed into 1 assay endpoints. This assay endpoint, Tanguay_ZF_120hpf_SOMI_legacy, was analyzed in the positive analysis fitting direction relative to DMSO as the negative control and baseline of activity. Using a type of morphology reporter, gain-of-signal activity can be used to understand changes in developmentals as they relate to the whole embryo. To generalize the intended target to other relatable targets, this assay endpoint is annotated to the zebrafish development intended target family, where the subfamily is somitogenesis.
Zebrafish husbandry: Tropical 5D wild-type adult zebrafish were housed in at an approximate density of 1000 per 100 gallon tank at the Sinnhuber Aquatic Research Laboratory, Oregon State University, Corvallis, OR. Each tank was kept at standard laboratory conditions of 28C on a 14-h light/10-h dark photoperiod in fish water consisting of reverse osmosis water supplemented with a commercially available salt (Instant Ocean). Spawning funnels were placed into the tanks the night prior, and embryos were collected and staged. To increase bioavailability, the chorion was enzymatically removed using pronase (63.6mg/ml, >/= 3.5U/mg, Sigma-Aldrich: P5147) at 4 hours post fertilization (hpf) using a custom automated dechorionator.Chemical exposures: Six hpf dechorionated embryos were placed 1 embryo per well in a 96-well plate prefilled with 90 ul of EM using automated embryo placement systems (AEPS). Ten microliters of each row of dilution plate 2 was added to 2 exposure plates. The final DMSO concentration used was 0.64% (vol/vol). Thirty-two embryos were also exposed to 5uM trimethyltin chloride (positive control). Plates were sealed to prevent evaporation and foil covered to reduce light exposure and kept in a 28C incubator. Embryos were statically exposed until 120 hpf. At 24 hpf, embryos were assessed for photomotor response using a custom photomotor response analysis tool (PRAT) and for developmental toxicity endpoints (MO24: mortality at 24 hpf, DP: developmental progression, SM: spontaneous movement, and NC: notochord distortion). At 120 hpf, locomotor activity was measured using Viewpoint Zebralab and assessed for 18 endpoints. Zebrafish acquisition and analysis program (ZAAP), a custom program designed to inventory, acquire, and manage zebrafish data, was used to collect developmental endpoints as either present or absent (i.e., binary responses were recorded). If mortality occurred for an embryo (at either 24 or 120 hpf), the non-mortality endpoints were not measured.
Take `O=C(O)C(F)(F)C(F)(F)C(F)(F)C(F)(F)C(F)(F)C(F)(F)C(F)(F)C(F)(F)C(F)(F)F`: the compound was classed as inactive.
Still for that read-out and setting: the entry for `NS(=O)(=O)C(F)(F)C(F)(F)C(F)(F)C(F)(F)C(F)(F)C(F)(F)C(F)(F)C(F)(F)F` is “inactive”; for `ClC1=C(Cl)[C@]2(Cl)[C@@H]3[C@@H]4C[C@@H]([C@H]5O[C@@H]45)[C@@H]3[C@@]1(Cl)C2(Cl)Cl` it is “inactive”.
On the same count and under the same terms, the entry for `CCCN(CCC)N=O` is “inactive”; for `CC1=C2C[C@H]3[C@@H](CC=C4C[C@@H](O)CC[C@@]43C)[C@@H]2CC[C@]12O[C@@H]1C[C@H](C)CN[C@H]1[C@H]2C` it is “inactive”; for `Nc1ccc(-c2ccc(N)cc2)cc1` it is “inactive”.
The same measure, in the same setting: the entry for `ClC(Cl)=C(c1ccc(Cl)cc1)c1ccc(Cl)cc1` is “inactive”; for `O=C(NC(=O)c1c(F)cccc1F)Nc1cc(Cl)c(OC(F)(F)C(F)F)c(Cl)c1` it is “inactive”; for `O=S(=O)(O)C(F)(F)C(F)(F)C(F)(F)C(F)(F)C(F)(F)C(F)(F)F` it is “inactive”.
One may read the AC50 as the midpoint of the concentration-response curve, whichever way the signal moves. Take `CCC(C)(c1ccc(O)cc1)c1ccc(O)cc1`: the AC50 is 46.4 µM (active).
For the compound `Clc1ccc(Cl)cc1`, the result was inactive.
Same read-out and setting: to `Cc1ccc(O)c(C)c1` belongs “inactive”.
Consider `CCC(C)c1cc([N+](=O)[O-])cc([N+](=O)[O-])c1O` (stereo not given), for which the outcome was inactive.
Regarding `CC(C)(O)C(=O)Nc1ccc([N+](=O)[O-])c(C(F)(F)F)c1`, the outcome was inactive.
For `ClC1=C(Cl)[C@]2(Cl)[C@@H]3[C@H]4C[C@H]([C@@H]5O[C@H]45)[C@@H]3[C@@]1(Cl)C2(Cl)Cl`, the AC50 was 65.6 µM (active).
Regarding `Cc1cccc([N+](=O)[O-])c1`, the result was inactive.
Same read-out and setting: the entry for `Cc1cc2c3c(c1)C(c1ccccc1)=N[C@@H](NC(=O)c1ccncc1)C(=O)N3CC2` is “inactive”; for `c1ccc(-c2ccccc2)cc1` it is “inactive”; for `C[C@]12CCC(=O)C=C1CC[C@@H]1[C@@H]2CC[C@@]2(C)[C@H]1CC[C@]2(C)O` it is “inactive”.
Regarding `CC(C)(c1ccccc1)c1ccc(O)cc1`, the compound was called inactive.
As to `Nn1cnnc1`, the compound was classed as inactive.
For the compound `C[C@]12CCC(=O)C=C1CC[C@@H]1[C@@H]2CC[C@]2(C)C(=O)CC[C@@H]12`, the call was inactive.
On the same count and under the same terms, the entry for `C=CC(N)=O` is “inactive”; for `CC#Cc1cc(C)nc(Nc2ccccc2)n1` it is “inactive”; for `CCOP(=S)(OCC)SCSC(C)(C)C` it is “inactive”.
Consider `C=CC(=O)NCNC(=O)C=C`, for which the compound was classed as inactive.
As for `O=C(NC(=O)c1cc(F)c(F)cc1Cl)Nc1cc(F)ccc1N1CCC(C(=O)O)CC1`, the compound was classed as inactive.
Take `CCNc1nc(NC(C)C)nc(SC)n1`: the compound was called inactive.
On the same count and under the same terms, the entry for `COc1ccc(O)c(C(C)(C)C)c1` is “inactive”; for `O=C(O)C(F)(F)C(F)(F)C(F)(F)C(F)(F)C(F)(F)C(F)(F)C(F)(F)C(F)(F)F` it is “inactive”.
For `Cc1ccccc1[N+](=O)[O-]`, the result was inactive.
`Oc1ccc(Cl)cc1Cl`: the compound was called inactive.
In the case of `CCSC(=O)N(CC)C1CCCCC1`, the compound was classed as inactive.
In the case of `CCCCCCCCCc1ccc(O)cc1`, the result was inactive.
Still for that read-out and setting: the entry for `Clc1ccc(C(Cl)(Cl)Cl)cc1` is “inactive”; for `CCCCCCOC(=O)c1ccccc1C(=O)OCCCCCC` it is “inactive”; for `O=NN(c1ccccc1)c1ccccc1` it is “inactive”.
The same measure, in the same setting: the entry for `C1CC2OC2CC1C1CO1` (stereo not given) is “inactive”; for `Cc1ccccc1CO[C@@H]1C[C@@]2(C(C)C)CC[C@]1(C)O2` it is “inactive”; for `CCC(=O)O[C@H]1CC[C@H]2[C@@H]3CCC4=CC(=O)CC[C@]4(C)[C@H]3CC[C@]12C` it is “inactive”.
